Data from PubChem BioAssay (EPA / NIEHS).
Inconclusive results are not listed. Active and inactive are the calls of the source. The calls were made as follows, unless noted: active = hit-call score of the fitted dose curve at least 0.9, where 1 is the maximum; inactive = score below 0.9.

Experiments:
[1] = BSK_4H_Eotaxin3: BioMAP Diversity Plus: 4H Assay for Eotaxin 3 Biomarker Activity (AID 2283000); settings: primary human endothelial cells (HUVEC); actives raise or lower the signal
How it was run: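 HUVEC, 24 h post-dose, ELISA for Eotaxin-3/CCL26. Gain or loss of signal fitted bidirectionally vs DMSO baseline.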

[2] = biological target: human Peroxisome Proliferator-activated Receptor delta (PPARd), PPARD (gene 5467) (UniProt Q03181); assay: ATG_PPARd_TRANS: Attagene TRANS-FACTORIAL HepG2 Assay for human Peroxisome Proliferator-activated Receptor delta (PPARd) (AID 2283002; active = hit-call score of the fitted dose curve at least 0.9, where 1 is the maximum)
How it was run: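 Multiplexed trans-activation format: HepG2 liver cells expressing exogenous NR-Gal4 chimeras and GAL4-UAS reporters were exposed for 24 h. Reporter mRNA was detected by RT-PCR with capillary electrophoresis fluorescence; activity fitted as gain of signal relative to DMSO.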

[3] = read-out: Intercellular Adhesion Molecule 1 (ICAM1), ICAM1 (gene 3383); assay: BSK_3C_ICAM1: BioMAP Diversity Plus: 3C Assay for Intercellular Adhesion Molecule 1 (ICAM1) Biomarker Activity (AID 2283003); settings: primary human endothelial cells (HUVEC); actives raise or lower the signal
How it was run: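 Human vascular endothelial primary cells, 3C conditions, 24 h treatment. ICAM-1 by ELISA.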

[4] = BSK_3C_Proliferation: Cell Proliferation Assessment in the BioMAP Diversity Plus: 3C Assay (AID 2283006); settings: primary human endothelial cells (HUVEC);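 as to AC50: potency may reflect either rise or fall in cell number versus DMSO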
How it was run: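 Proliferation of human vascular endothelial primary cells after 48 h dosing, quantified as SRB-stained protein at 560 nm relative to DMSO.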

[5] = biological target: Nuclear receptor subfamily 1 group I member 2 (Homo sapiens) (UniProt O75469); assay: ATG_PXR_TRANS: Attagene TRANS-FACTORIAL HepG2 Assay for human Pregnane X Receptor (PXR) (AID 2283008; active = hit-call score of the fitted dose curve at least 0.9, where 1 is the maximum)
How it was run: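 Read-out is fluorescence of labelled reporter cDNA fragments separated by capillary electrophoresis after RT-PCR and HpaI digestion. Source: HepG2 cells carrying PXR-GAL4/UAS reporter constructs, treated 24 h; activity fitted upward relative to DMSO.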

[6] = biological target: Retinoic acid receptor RXR-alpha (Homo sapiens) (UniProt P19793); assay: ATG_RXRa_TRANS: Attagene TRANS-FACTORIAL HepG2 Assay for human Retinoid X Receptor alpha (RXRa) (AID 2283012; active = hit-call score of the fitted dose curve at least 0.9, where 1 is the maximum)
How it was run: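 Cells (HepG2) carried transiently transfected GAL4-responsive reporter units. Following a 24 h chemical incubation, reporter mRNA induction was read via RT-PCR fragment analysis; DMSO served as negative control and baseline.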

[7] = biological target: human Retinoid X Receptor beta (RXRb), RXRB (gene 6257) (UniProt P28702); assay: ATG_RXRb_TRANS: Attagene TRANS-FACTORIAL HepG2 Assay for human Retinoid X Receptor beta (RXRb) (AID 2283013; active = hit-call score of the fitted dose curve at least 0.9, where 1 is the maximum)
How it was run: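 Multiplexed TRANS reporter assay in HepG2; 24 h dosing; reporter mRNA by RT-PCR/CE fluorescence; gain-of-signal relative to DMSO.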

[8] = biological target: human Thyroid Receptor alpha (THRa1), THRA (gene 7067) (UniProt P10827); assay: ATG_THRa1_TRANS: Attagene TRANS-FACTORIAL HepG2 Assay for human Thyroid Receptor alpha (THRa1) (AID 2283014; active = hit-call score of the fitted dose curve at least 0.9, where 1 is the maximum)
How it was run: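 HepG2 cells transiently transfected with multiplexed GAL4-UAS reporter units for exogenous chimeric THRa1-Gal4; reporter mRNA measured 24 h after dosing by RT-PCR, 6-FAM labelling, HpaI digestion and capillary electrophoresis. Gain-of-signal fitted versus DMSO baseline.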

[9] = read-out: E-selectin (Homo sapiens) (UniProt P16581); assay: BSK_3C_Eselectin: BioMAP Diversity Plus: 3C Assay for Eselectin Biomarker Activity (AID 2283015); settings: primary human endothelial cells (HUVEC); actives raise or lower the signal
How it was run: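 Primary human umbilical vein endothelial cells (3C system) were dosed with chemical and cell-surface E-selectin measured by ELISA 24 h later. Bidirectional curve fitting used DMSO as negative control and baseline.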

[10] = read-out: Interleukin-1 alpha (IL1a), IL1A (gene 3552); assay: BSK_BE3C_IL1a: BioMAP Diversity Plus: BE3C Assay for Interleukin-1 alpha (IL1a) Biomarker Activity (AID 2283016); settings: primary human bronchial epithelial cells; actives raise or lower the signal
How it was run: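 Cultures of primary human bronchial epithelial cells receive test chemical. After 24 h, IL-1a is quantified by ELISA, while parallel wells are fixed in TCA and SRB-stained for total protein. Changes in either direction are fitted relative to DMSO.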

[11] = read-out: Monocyte Chemoattractant Protein-1 (MCP1), CCL2 (gene 6347); assay: BSK_3C_MCP1: BioMAP Diversity Plus: 3C Assay for Monocyte Chemoattractant Protein-1 (MCP1) Biomarker Activity (AID 2283017); settings: primary human endothelial cells (HUVEC); actives raise or lower the signal
How it was run: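 Primary human umbilical vein endothelial cells (3C system) were exposed to test chemical for 24 h, after which MCP-1 was quantified by ELISA. Activity was fitted bidirectionally against DMSO as negative control and baseline.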

[12] = read-out: Monocyte Chemoattractant Protein-1 (MCP1), CCL2 (gene 6347); assay: BSK_4H_MCP1: BioMAP Diversity Plus: 4H Assay for Monocyte Chemoattractant Protein-1 (MCP1) Biomarker Activity (AID 2283018); settings: primary human endothelial cells (HUVEC); actives raise or lower the signal
How it was run: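 Readout: MCP-1 ELISA on compound-treated HUVEC, sampled 24 h post-dosing. Baseline and negative control DMSO; bidirectional fit. Overt toxicity checked alongside by sulforhodamine B protein staining at time of biomarker measurement.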

[13] = read-out: Human Leukocyte Antigen - DR isotype (HLADR), HLA-DRA (gene 3122); assay: BSK_3C_HLADR: BioMAP Diversity Plus: 3C Assay for Human Leukocyte Antigen - DR isotype (HLADR) Biomarker Activity (AID 2283019); settings: primary human endothelial cells (HUVEC); actives raise or lower the signal
How it was run: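 Primary human umbilical vein endothelial cells (3C system) were dosed with compound and cell-surface HLA-DR was quantified by ELISA at 24 h. Activity was fitted bidirectionally against DMSO as negative control and baseline.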

[14] = biological target: human Retinoic Acid Receptor beta (RARb), RARB (gene 5915) (UniProt P10826); assay: ATG_RARb_TRANS: Attagene TRANS-FACTORIAL HepG2 Assay for human Retinoic Acid Receptor beta (AID 2283004; active = hit-call score of the fitted dose curve at least 0.9, where 1 is the maximum)
How it was run: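 HepG2 cells transiently transfected with multiplexed GAL4-UAS reporter units expressing chimeric NR–Gal4 fusions; 24 h compound exposure. Reporter mRNA quantified by RT-PCR, 6-FAM labelling, HpaI digestion and capillary electrophoresis; gain-of-signal fitted against DMSO baseline.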

[15] = biological target: Peroxisome proliferator-activated receptor gamma (Homo sapiens) (UniProt P37231); assay: ATG_PPARg_TRANS: Attagene TRANS-FACTORIAL HepG2 Assay for human Peroxisome Proliferator-activated Receptor-gamma (PPARg) (AID 2283007; active = hit-call score of the fitted dose curve at least 0.9, where 1 is the maximum)
How it was run: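 A TRANS-format multiplexed reporter assay measures activity of an exogenous chimeric NR-Gal4 protein in HepG2 cells. After 24 h of chemical exposure, reporter transcripts are amplified, fluorescently labelled and sized by capillary electrophoresis, with gain of signal scored against DMSO.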

[16] = biological target: human RAR-related Orphan Receptor beta (RORb), RORB (gene 6096) (UniProt Q92753); assay: ATG_RORb_TRANS: Attagene TRANS-FACTORIAL HepG2 Assay for human RAR-related Orphan Receptor beta (RORb) (AID 2283010; active = hit-call score of the fitted dose curve at least 0.9, where 1 is the maximum)
How it was run: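 In this TRANS-format test, human HepG2 cells express chimeric NR-Gal4 fusion proteins driving GAL4-UAS reporters. After 24 h dosing, reporter transcripts are measured by fluorescent RT-PCR/capillary electrophoresis, with DMSO as negative control.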

[17] = biological target: human Peroxisome Proliferator-activated Receptor alpha (PPARa), PPARA (gene 5465) (UniProt Q07869); assay: ATG_PPARa_TRANS: Attagene TRANS-FACTORIAL HepG2 Assay for human Peroxisome Proliferator-activated Receptor alpha (PPARa) (AID 2283001; active = hit-call score of the fitted dose curve at least 0.9, where 1 is the maximum)
How it was run: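 HepG2 cells transiently transfected with multiplexed GAL4-UAS reporter units and chimeric NR-Gal4 constructs were dosed for 24 h. Reporter mRNA was measured by RT-PCR with fluorescent labelling and capillary electrophoresis; gain of signal fitted against DMSO.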

[18] = biological target: human RAR-related Orphan Receptor gamma (RORg), RORC (gene 6097) (UniProt P51449); assay: ATG_RORg_TRANS: Attagene TRANS-FACTORIAL HepG2 Assay for human RAR-related Orphan Receptor gamma (RORg) (AID 2283011; active = hit-call score of the fitted dose curve at least 0.9, where 1 is the maximum)
How it was run: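 Readout: reporter transcript induction (RT-PCR, fluorescent primer extension, capillary electrophoresis) after 24 h compound exposure of transiently transfected HepG2 cells carrying a RORg-Gal4 chimera and GAL4-UAS reporters; DMSO served as baseline, with increasing signal fitted.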

[19] = biological target: Retinoic acid receptor alpha (Homo sapiens) (UniProt P10276); assay: ATG_RARa_TRANS: Attagene TRANS-FACTORIAL HepG2 Assay for human Retinoic Acid Receptor alpha (RARa) (AID 2283005; active = hit-call score of the fitted dose curve at least 0.9, where 1 is the maximum)
How it was run: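 HepG2 cells transiently transfected with multiple reporter units expressing chimeric RARα-GAL4 fusion, with GAL4-UAS-driven reporters. After 24 h compound exposure, reporter mRNA induction quantified by RT-PCR and capillary electrophoresis with fluorescent labeling; gain-of-signal fitted relative to DMSO control.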

[20] = biological target: human Retinoic Acid Receptor gamma (RARg), RARG (gene 5916) (UniProt P13631); assay: ATG_RARg_TRANS: Attagene TRANS-FACTORIAL HepG2 Assay for human Retinoic Acid Receptor gamma (RARg) (AID 2283009; active = hit-call score of the fitted dose curve at least 0.9, where 1 is the maximum)
How it was run: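 HepG2, RARg-GAL4 TRANS system, 24 h exposure; reporter mRNA by RT-PCR + CE fluorescence; increase over DMSO.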

Measured: AC50

Sequence of E-selectin (Homo sapiens) (P16581 whole entry, looked up): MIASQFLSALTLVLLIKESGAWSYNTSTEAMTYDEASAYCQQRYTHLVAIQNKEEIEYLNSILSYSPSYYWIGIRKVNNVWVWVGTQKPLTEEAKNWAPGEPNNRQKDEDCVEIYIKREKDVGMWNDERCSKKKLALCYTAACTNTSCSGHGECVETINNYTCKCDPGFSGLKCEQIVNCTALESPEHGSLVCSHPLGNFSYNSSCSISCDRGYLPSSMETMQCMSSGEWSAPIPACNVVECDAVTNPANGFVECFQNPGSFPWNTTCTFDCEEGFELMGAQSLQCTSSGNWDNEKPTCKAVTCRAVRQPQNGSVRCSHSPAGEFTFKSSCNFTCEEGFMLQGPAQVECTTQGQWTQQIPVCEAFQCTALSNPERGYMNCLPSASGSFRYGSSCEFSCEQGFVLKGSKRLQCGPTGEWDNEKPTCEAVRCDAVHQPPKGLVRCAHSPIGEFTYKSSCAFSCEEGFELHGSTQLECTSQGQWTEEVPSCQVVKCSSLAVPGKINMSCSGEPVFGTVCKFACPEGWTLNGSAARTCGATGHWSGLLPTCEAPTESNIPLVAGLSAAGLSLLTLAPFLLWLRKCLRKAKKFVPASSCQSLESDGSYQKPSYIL
Sequence of human Retinoic Acid Receptor beta (RARb), RARB (gene 5915) (P10826 whole entry, looked up, the tested form may be a part): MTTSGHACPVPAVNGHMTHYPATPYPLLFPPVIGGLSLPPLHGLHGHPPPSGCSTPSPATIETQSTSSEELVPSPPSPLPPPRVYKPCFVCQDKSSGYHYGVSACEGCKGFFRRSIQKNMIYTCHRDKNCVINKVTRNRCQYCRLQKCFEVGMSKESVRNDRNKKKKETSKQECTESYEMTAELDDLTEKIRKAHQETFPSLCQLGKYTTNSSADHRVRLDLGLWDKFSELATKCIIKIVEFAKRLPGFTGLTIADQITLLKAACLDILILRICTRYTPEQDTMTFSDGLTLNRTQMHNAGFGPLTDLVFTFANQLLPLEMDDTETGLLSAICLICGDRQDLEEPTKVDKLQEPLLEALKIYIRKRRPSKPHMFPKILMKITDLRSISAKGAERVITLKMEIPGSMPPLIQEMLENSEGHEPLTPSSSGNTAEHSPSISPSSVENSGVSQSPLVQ
Sequence of human Peroxisome Proliferator-activated Receptor delta (PPARd), PPARD (gene 5467) (Q03181 whole entry, looked up, the tested form may be a part): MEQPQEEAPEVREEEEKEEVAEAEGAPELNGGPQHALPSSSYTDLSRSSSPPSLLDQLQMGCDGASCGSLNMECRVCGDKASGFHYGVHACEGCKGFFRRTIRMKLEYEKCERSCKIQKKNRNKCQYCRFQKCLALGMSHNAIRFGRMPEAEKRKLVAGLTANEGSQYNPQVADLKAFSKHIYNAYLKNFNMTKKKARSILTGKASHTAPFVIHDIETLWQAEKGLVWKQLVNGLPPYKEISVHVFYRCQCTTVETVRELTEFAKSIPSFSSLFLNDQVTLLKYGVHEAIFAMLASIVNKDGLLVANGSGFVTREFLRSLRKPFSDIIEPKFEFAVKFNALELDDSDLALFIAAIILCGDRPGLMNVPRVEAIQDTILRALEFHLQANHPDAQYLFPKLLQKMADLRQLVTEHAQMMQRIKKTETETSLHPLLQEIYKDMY
Sequence of Retinoic acid receptor RXR-alpha (Homo sapiens) (P19793 whole entry, looked up, the tested form may be a part): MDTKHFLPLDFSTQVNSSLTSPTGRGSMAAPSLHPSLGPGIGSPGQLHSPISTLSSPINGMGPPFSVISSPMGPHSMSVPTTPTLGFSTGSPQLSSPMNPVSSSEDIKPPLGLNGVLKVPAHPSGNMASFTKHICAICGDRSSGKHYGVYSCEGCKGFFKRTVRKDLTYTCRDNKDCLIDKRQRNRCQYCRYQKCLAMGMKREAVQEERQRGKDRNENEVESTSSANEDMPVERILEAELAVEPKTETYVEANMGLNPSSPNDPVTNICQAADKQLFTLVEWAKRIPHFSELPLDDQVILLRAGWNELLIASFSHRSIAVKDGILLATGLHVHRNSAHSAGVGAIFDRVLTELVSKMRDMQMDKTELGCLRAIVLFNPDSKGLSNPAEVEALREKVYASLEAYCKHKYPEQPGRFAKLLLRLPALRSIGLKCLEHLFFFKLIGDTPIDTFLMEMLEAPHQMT
Sequence of human RAR-related Orphan Receptor beta (RORb), RORB (gene 6096) (Q92753 whole entry, looked up, the tested form may be a part): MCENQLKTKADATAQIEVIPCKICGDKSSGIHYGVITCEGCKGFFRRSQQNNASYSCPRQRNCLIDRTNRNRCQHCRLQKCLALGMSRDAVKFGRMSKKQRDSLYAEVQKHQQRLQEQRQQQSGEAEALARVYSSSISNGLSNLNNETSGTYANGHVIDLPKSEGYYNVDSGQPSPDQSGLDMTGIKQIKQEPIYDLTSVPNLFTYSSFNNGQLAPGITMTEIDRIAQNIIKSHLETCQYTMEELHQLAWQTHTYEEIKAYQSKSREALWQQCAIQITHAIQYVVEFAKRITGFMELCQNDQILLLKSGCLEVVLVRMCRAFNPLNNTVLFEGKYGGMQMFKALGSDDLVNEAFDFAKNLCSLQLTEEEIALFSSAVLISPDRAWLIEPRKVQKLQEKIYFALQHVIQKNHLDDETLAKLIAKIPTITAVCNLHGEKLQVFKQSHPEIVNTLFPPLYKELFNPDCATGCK
Sequence of human Thyroid Receptor alpha (THRa1), THRA (gene 7067) (P10827 whole entry, looked up, the tested form may be a part): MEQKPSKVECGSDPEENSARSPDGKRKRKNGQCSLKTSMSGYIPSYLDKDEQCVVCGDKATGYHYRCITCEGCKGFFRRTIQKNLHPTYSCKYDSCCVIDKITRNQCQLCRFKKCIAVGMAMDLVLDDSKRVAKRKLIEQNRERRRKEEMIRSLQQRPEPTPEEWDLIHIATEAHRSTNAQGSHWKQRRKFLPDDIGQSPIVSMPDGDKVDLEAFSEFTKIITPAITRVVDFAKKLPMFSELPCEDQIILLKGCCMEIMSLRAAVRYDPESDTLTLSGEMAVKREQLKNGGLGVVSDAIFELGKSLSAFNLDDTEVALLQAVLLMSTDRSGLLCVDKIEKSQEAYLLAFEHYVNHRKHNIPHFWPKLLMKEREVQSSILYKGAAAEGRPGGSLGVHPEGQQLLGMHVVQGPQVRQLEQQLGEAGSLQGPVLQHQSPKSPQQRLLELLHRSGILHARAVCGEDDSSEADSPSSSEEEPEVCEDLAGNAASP
Sequence of Peroxisome proliferator-activated receptor gamma (Homo sapiens) (P37231 whole entry, looked up, the tested form may be a part): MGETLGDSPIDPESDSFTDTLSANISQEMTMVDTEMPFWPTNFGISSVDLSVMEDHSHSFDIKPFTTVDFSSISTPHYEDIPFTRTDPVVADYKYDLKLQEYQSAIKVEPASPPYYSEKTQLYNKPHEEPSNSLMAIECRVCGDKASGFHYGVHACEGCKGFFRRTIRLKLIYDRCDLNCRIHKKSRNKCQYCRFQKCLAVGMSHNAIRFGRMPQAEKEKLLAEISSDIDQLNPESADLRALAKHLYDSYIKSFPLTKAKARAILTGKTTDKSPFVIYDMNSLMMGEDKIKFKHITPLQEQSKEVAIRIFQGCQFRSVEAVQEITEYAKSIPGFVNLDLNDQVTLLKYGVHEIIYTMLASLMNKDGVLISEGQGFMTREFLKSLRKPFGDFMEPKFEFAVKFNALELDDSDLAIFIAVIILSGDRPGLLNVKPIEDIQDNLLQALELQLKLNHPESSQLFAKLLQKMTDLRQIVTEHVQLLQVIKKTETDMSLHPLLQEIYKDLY
Sequence of Nuclear receptor subfamily 1 group I member 2 (Homo sapiens) (O75469 whole entry, looked up, the tested form may be a part): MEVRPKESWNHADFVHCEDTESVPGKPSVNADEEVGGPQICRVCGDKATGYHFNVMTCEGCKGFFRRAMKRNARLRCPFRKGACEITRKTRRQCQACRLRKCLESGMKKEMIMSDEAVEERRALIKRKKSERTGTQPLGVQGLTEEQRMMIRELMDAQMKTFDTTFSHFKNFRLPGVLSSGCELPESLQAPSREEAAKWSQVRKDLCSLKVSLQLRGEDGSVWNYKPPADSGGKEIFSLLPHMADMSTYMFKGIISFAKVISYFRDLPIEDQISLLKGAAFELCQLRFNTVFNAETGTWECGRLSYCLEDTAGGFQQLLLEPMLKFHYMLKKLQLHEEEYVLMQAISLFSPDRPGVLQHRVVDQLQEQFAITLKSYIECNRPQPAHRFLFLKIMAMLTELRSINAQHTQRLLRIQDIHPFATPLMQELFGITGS
Sequence of human Retinoid X Receptor beta (RXRb), RXRB (gene 6257) (P28702 whole entry, looked up): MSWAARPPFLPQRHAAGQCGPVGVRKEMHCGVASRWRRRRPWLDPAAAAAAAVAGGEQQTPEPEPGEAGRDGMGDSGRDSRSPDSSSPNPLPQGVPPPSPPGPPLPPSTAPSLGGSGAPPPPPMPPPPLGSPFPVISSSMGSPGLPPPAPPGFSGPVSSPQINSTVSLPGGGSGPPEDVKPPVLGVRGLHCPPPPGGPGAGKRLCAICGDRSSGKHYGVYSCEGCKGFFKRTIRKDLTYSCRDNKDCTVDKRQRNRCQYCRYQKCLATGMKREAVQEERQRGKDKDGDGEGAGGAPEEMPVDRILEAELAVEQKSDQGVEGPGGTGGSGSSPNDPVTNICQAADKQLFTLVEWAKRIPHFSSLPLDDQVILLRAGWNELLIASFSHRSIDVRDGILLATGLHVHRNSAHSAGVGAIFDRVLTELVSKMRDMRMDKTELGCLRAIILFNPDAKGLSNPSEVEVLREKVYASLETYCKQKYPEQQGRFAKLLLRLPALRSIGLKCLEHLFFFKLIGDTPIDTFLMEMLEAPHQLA
Sequence of human RAR-related Orphan Receptor gamma (RORg), RORC (gene 6097) (P51449 whole entry, looked up, the tested form may be a part): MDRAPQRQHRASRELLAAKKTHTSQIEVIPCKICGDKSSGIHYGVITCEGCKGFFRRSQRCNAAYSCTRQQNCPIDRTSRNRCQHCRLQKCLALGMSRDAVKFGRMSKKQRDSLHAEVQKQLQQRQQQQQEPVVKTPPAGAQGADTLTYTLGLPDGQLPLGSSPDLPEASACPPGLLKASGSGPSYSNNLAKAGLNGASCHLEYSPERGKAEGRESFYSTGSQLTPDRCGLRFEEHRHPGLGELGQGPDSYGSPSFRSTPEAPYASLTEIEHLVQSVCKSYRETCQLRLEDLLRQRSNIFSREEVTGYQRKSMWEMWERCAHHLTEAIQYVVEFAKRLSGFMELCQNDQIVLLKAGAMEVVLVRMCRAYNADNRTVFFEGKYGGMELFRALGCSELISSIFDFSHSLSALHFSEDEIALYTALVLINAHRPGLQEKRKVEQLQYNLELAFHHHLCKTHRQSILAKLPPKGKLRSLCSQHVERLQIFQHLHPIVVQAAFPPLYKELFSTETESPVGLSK

CC1(C)[C@H](C=C(Cl)Cl)[C@H]1C(=O)OCc1cccc(Oc2ccccc2)c1
inactive: [1] | [2] | [3] | [4] | [6] | [7] | [8] | [9] | [10] | [11] | [12] | [13]
active: [5] 1.99 µM

CCn1cc(C(=O)O)c(=O)c2ccc(C)nc21
inactive: [1] | [3] | [14] | [4] | [15] | [5] | [16] | [6] | [9] | [10] | [11] | [12] | [13]

CC(C)CCCC(C)(C)O
inactive: [1] | [2] | [3] | [4] | [5] | [16] | [6] | [7] | [9] | [10] | [11] | [12] | [13]

c1ccc2c(c1)-c1ccc3ccc4cccc5cc-2c1c3c45
inactive: [17] | [2] | [3] | [4] | [15] | [5] | [16] | [18] | [7] | [8] | [10] | [11] | [12]
active: [1] 0.981 µM | [9] 0.575 µM | [13] 0.621 µM

COC(=O)c1ccc(C(=O)OC)cc1
inactive: [1] | [17] | [3] | [14] | [19] | [4] | [5] | [18] | [6] | [7] | [8] | [9] | [10] | [11] | [12] | [13]

CCCCCCCCCCCCS
inactive: [15] | [5] | [16] | [18] | [6] | [7] | [10]
active: [1] 28 µM | [3] 29.8 µM | [4] 14.4 µM | [9] 20 µM | [11] 29.5 µM | [12] 23.8 µM | [13] 20 µM

C#C[C@]1(O)CC[C@H]2[C@@H]3CCc4cc(O)ccc4[C@H]3CC[C@@]21C
inactive: [1] | [2] | [3] | [14] | [19] | [15] | [20] | [16] | [6] | [7] | [8] | [10] | [12]
active: [4] 4.5 µM | [9] 5.36 µM | [11] 7.15 µM | [13] 6.67 µM
